Test results: PubChem BioAssay (Tox21)
Records with an inconclusive call do not appear. Activity calls are given as the source filed them. Unless noted, calls follow the shape of the dose curve; as a rule, active = well fitted curve in the direction sought with a large enough effect in the repeat runs; inconclusive = weak or mixed curves; inactive = no such curve, though single readings can be large; an effect the other way counts as inactive or inconclusive.

How the values were obtained:
[1] = qHTS assay to identify small molecule antagonists of the estrogen related receptor (ERR) signaling pathway from Tox21 library - cell viability counter screen (AID 1224834); also: nearly all actives have a fitted effect of over 30% in size
Procedure, shortened: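 ERR reporter cells, 2,000 per well, rested 6 h, then exposed to compound in DMSO for 17.5 hours at 37 C. Viability read as fluorescence after 30 min with CellTiter-Fluor.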

[2] = target: Luciferin 4-monooxygenase (Photinus pyralis) (UniProt P08659); assay: qHTS assay to identify small molecule inhibitors of firefly luciferase (AID 1224835); also: series mostly up to about 120 µM; nearly all actives have a fitted effect of over 25% in size
Chain of Luciferin 4-monooxygenase (Photinus pyralis) (P08659 whole entry, looked up): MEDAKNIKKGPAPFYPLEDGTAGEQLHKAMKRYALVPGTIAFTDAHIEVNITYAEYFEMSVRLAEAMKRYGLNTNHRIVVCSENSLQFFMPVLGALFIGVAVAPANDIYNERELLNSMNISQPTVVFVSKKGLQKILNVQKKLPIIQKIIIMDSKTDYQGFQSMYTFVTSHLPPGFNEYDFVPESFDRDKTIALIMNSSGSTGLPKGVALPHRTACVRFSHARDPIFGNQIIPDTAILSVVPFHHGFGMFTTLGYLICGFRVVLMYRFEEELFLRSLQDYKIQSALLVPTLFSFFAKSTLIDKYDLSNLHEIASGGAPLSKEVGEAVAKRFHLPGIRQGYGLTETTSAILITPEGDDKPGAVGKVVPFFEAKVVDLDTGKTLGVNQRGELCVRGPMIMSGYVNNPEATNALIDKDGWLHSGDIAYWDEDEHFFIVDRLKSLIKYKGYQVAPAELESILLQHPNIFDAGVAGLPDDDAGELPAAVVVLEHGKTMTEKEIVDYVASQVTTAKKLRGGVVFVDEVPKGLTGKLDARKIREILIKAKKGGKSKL
Procedure, shortened: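 Biochemical qHTS: compounds run as interplate titrations against purified firefly enzyme, with D-luciferin and ATP each at its KM concentration. Light output recorded by CCD imaging.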

[3] = qHTS assay to identify small molecule agonists of the constitutive androstane receptor (CAR) signaling pathway - cell viability counter screen (AID 1224836); also: series mostly up to about 92 µM; nearly all actives have a fitted effect of over 45% in size
Procedure, shortened: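 23 h treatment, 37 C, 5% CO2. Cell line: HepG2 stably expressing hCAR with a CYP2B6-2.2kb construct. Co-treatment: PK11195, 0.75 uM final. Read-out: CellTiter-Fluor fluorescence intensity.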

[4] = qHTS assay to identify small molecule antagonists of the constitutive androstane receptor (CAR) signaling pathway - cell viability counter screen (AID 1224837); also: series mostly up to about 92 µM; nearly all actives have a fitted effect of over 45% in size
Procedure, shortened: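 HepG2 cells stably carrying hCAR and CYP2B6-2.2kb reporter, stimulated with 50 nM CITCO and compounds at 15 concentrations for 23 h at 37 C. Viability measured by CellTiter-Fluor fluorescence.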

[5] = qHTS assay to identify small molecule antagonists of the estrogen related receptor signaling pathway with the pleiotropic PPARgamma coactivator (PGC) from Tox21 10K library - cell viability counter screen (AID 1224840; active = well fitted cell-killing curve with a large enough effect in the repeat runs, not every such curve was filed as active; also: nearly all actives have a fitted effect of over 40% in size)
Procedure, shortened: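 PGC/ERR cells (2,000/well) plated 6 h, then compound-treated for 17.5 h at 37 C. Viability measured by CellTiter-Fluor fluorescence after 30 min at 37 C, multiplexed with the pathway assay.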

[6] = target: Nuclear receptor subfamily 1 group I member 3 (Homo sapiens) (UniProt Q14994); assay: qHTS assay to identify small molecule antagonists of the constitutive androstane receptor (CAR) signaling pathway (AID 1224838); also: nearly all actives have a fitted effect of over 40% in size
Chain of Nuclear receptor subfamily 1 group I member 3 (Homo sapiens) (Q14994 whole entry, looked up): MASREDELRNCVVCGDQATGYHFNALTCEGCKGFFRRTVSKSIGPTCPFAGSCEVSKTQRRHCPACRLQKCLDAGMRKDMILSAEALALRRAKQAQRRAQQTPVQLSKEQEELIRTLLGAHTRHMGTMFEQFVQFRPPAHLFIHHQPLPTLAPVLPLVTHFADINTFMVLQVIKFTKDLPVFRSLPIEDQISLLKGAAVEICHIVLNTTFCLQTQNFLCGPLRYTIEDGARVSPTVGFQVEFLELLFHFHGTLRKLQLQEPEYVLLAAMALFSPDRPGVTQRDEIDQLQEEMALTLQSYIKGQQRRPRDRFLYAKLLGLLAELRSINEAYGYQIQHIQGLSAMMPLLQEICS
Procedure, shortened: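 HepG2 cells stably carrying hCAR and a CYP2B6-2.2kb luciferase reporter, seeded 4 hrs before compound (15 concentrations). Stimulated with 50 nM CITCO for 24 hr at 37 C. ONE-Glo luminescence read after 30 min at room temperature.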

[7] = target: Nuclear receptor subfamily 1 group I member 3 (Homo sapiens) (UniProt Q14994); assay: qHTS assay to identify small molecule agonists of the constitutive androstane receptor (CAR) signaling pathway (AID 1224839); also: series mostly up to about 92 µM; nearly all actives have a fitted effect of over 15% in size
Procedure, shortened: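 Compounds tested at 15 concentrations on HepG2 cells stably harbouring hCAR and CYP2B6-2.2kb reporter constructs, co-treated with PK11195 (0.75 uM final), 24 h at 37 C; luminescent reporter signal quantified.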

Measured: Potency

Oc1ccccc1F
not listed: [6] | [7]
inactive: all other assays above

CC(=O)Nc1ccc(C)c(Cl)c1
not listed: [4]
inactive: all other assays above

COc1ccc(S(=O)(=O)Nc2nnc(CC(C)C)s2)cc1
inactive: [1] | [2] | [3] | [5]
